Screening results (PubChem BioAssay)
KCNQ2 inh – rat KCNQ2 potassium channel inhibitors, primary screen, cell-based, CHO-K1, FluxOR thallium flux, B-score; Potassium voltage-gated channel subfamily KQT member 2 (Rattus norvegicus), O88943; 20 min; stronger effect = lower value; 1.1% of 310,000 active; B-score at 10 µM;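 active = fluorescence ratio B-score at most minus 3 library SDs, with starting brightness B-score within 2 library SDs, cut at about -5.5 in these data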
KCNQ2 enhance – potentiators of rat KCNQ2 potassium channel; 0.54% of 310,000 active; CHO-K1 KCNQ2, FluxOR thallium flux fluorescence; stronger effect = higher value; B-score at 10 µM; Potassium voltage-gated channel subfamily KQT member 2 (Rattus norvegicus), O88943;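 active = fluorescence ratio B-score at least 3 SD of library B-scores, with initial fluorescence B-score within 3 of them, cut at about 5.3 in these data; same plate scores as AID 2156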;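 note: B-score of peak minus minimum over baseline fluorescence ratio after K+ and Tl+ stimulus; positive B-score means potentiation of KCNQ2 with more thallium influx and brighter signal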
Active calls of the source: *. An excerpt weighted towards active compounds, which were near 1.6% of everything screened.

For Cc1ccccc1-n1nc2c(c1NC(=O)c1cc3ccccc3o1)CS(=O)(=O)C2 the results were KCNQ2 inh -7.6* and KCNQ2 enhance -7.6.
Screening CCCC(=O)N1c2ccccc2C(=C2SC(C(=O)OC)=C(C(=O)OC)S2)C(=S)C1(C)C returned KCNQ2 inh -7.9* and KCNQ2 enhance -7.9.
`COC(=O)c1c(-c2ccc(F)cc2)csc1NC(=O)C1CCCO1` (configuration not stated) gave KCNQ2 inh inactive and KCNQ2 enhance 0.46.
Screening O=C1CSC(c2cccnc2)N1C1CCCCC1 (configuration not stated) returned KCNQ2 inh inactive and KCNQ2 enhance 0.39.
Screening C=CCN(c1cccc(C(F)(F)F)c1)S(=O)(=O)c1cccc(C(=O)OCC(=O)NCCC)c1 returned KCNQ2 inh inactive and KCNQ2 enhance 6.6*.
`O=C(Nc1ccc(C(=O)O)cc1)/C(=C\c1ccccc1)NC(=O)c1ccco1` gave KCNQ2 inh inactive and KCNQ2 enhance 0.24.
Screening Cc1cccc(C(=O)NNC(=O)c2ccccc2)c1 returned KCNQ2 inh inactive and KCNQ2 enhance 0.1.
`N#Cc1nc(COc2cccc(Cl)c2)oc1N1CCN(c2ccccc2)CC1` gave KCNQ2 inh inactive.
For Cc1cc(OCC(=O)Nc2nnc(C3CC3)s2)ccc1[N+](=O)[O-] the results were KCNQ2 inh inactive and KCNQ2 enhance 1.
For CCOc1ccc(NC(=O)CN(C)C(=O)c2c(-c3c(F)cccc3Cl)noc2C)cc1OCC the results were KCNQ2 inh inactive and KCNQ2 enhance 0.44.
Nc1c(NC=O)c(=O)n(Cc2ccccc2)c(=O)n1Cc1ccccc1 was read as KCNQ2 inh inactive.
`N#CC1=C(c2ccc(-c3ccccc3)cc2)COC1=O` gave KCNQ2 inh -5.7* and KCNQ2 enhance -5.7.
For CCOCCn1cnc2sc(C(=O)NCCCN3CCOCC3)c(C)c2c1=O the results were KCNQ2 inh inactive.
`Cc1ccc(S(=O)(=O)NCc2ccccc2)cc1C(=O)N1CC(C)CC(C)C1` (configuration not stated) gave KCNQ2 inh -6* and KCNQ2 enhance -6.
For Cc1ccccc1NC1=NC(=S)N(c2ccccc2)C12CCCCC2 the results were KCNQ2 inh inactive and KCNQ2 enhance 5.5*.
CCC1NC(=O)c2ccccc2N1c1cccc(Cl)c1 (configuration not stated) was read as KCNQ2 inh inactive and KCNQ2 enhance 1.6.
Screening COc1ccc(CC(=O)Nc2ccccc2N2CCCC2)cc1OC returned KCNQ2 inh inactive and KCNQ2 enhance 0.83.
CC1CCN(c2ccccc2NC(=S)NC(=O)c2cccs2)CC1 was read as KCNQ2 inh inactive.
`Cc1ccc(S(=O)(=O)Cc2ccc(C(=O)NC3CCCCCC3)o2)cc1` gave KCNQ2 inh inactive.
For O=c1c2ccccc2nc(SCc2nnc(-c3ccccc3)o2)n1-c1ccc(F)cc1F the results were KCNQ2 inh -6.4* and KCNQ2 enhance -6.4.
`CCOc1cc(CNc2ccccc2)cc(Br)c1OCC(=O)NC(C)(C)C` gave KCNQ2 inh -5.9* and KCNQ2 enhance -5.9.
Cn1c(=O)c(C(=O)c2ccccc2)nc2ccccc21 was read as KCNQ2 inh inactive and KCNQ2 enhance 0.02.
Screening Cc1ccc(S(=O)(=O)N2CCN(C(=O)C(C)Cn3cncn3)CC2)cc1 (configuration not stated) returned KCNQ2 inh inactive and KCNQ2 enhance 0.9.
Cc1ccc(NC(=O)NCC2CCN(Cc3cccc(Cl)c3)CC2)c(Cl)c1 was read as KCNQ2 inh inactive and KCNQ2 enhance 6.5*.
`O=C(Nc1nc(-c2ccc(Cl)cc2Cl)cs1)c1ccc(OCC2CCCO2)cc1` (configuration not stated) gave KCNQ2 inh inactive.
Screening OCC1(CCOc2ccccc2)CCN(Cc2ccncc2)CC1 returned KCNQ2 inh inactive.
N#Cc1c(-c2ccccc2)c(-c2ccccc2)n(Cc2ccco2)c1NC(=O)c1cccs1 was read as KCNQ2 inh -6.3* and KCNQ2 enhance -6.3.
COc1ccc(CN(C(=O)CSc2nnc(-c3c[nH]c4ccccc34)o2)c2ccc(F)cc2)cc1OC was read as KCNQ2 inh -7* and KCNQ2 enhance -7.
Screening Cc1ccc(Cl)cc1N1CCN(C(=O)C2(S(=O)(=O)c3ccc(Cl)cc3)CC2)CC1 returned KCNQ2 inh -6.2* and KCNQ2 enhance -6.2.
CC(NC(=O)/C=C/c1ccccc1[N+](=O)[O-])C1CC2CCC1C2 (configuration not stated) was read as KCNQ2 inh -6.2* and KCNQ2 enhance -6.2.
Screening CC(NC(=O)c1ccc(Br)cc1)c1ccccc1 (configuration not stated) returned KCNQ2 inh inactive and KCNQ2 enhance 2.6.
For Cc1ccc(S(=O)(=O)N2CCc3c2cc([N+](=O)[O-])cc3[N+](=O)[O-])cc1 the results were KCNQ2 inh inactive.
`CCOc1cc(N(CC)CC)ccc1/C=C(/C#N)c1nc2ccccc2[nH]1` gave KCNQ2 inh -8.4* and KCNQ2 enhance -8.4.
`CCOc1ccccc1NC(=O)c1nc(S(=O)(=O)Cc2ccccc2)ncc1Cl` gave KCNQ2 inh inactive and KCNQ2 enhance 1.9.
For Cc1cc(/C=N\NC(=O)CC(=O)NC2CCCCC2)c(C)n1-c1cccc(Cl)c1Cl the results were KCNQ2 inh inactive and KCNQ2 enhance 4.7.
Screening CCc1ccccc1NC(=O)N1CCc2ccccc21 returned KCNQ2 inh inactive.
